{"source": "paper PMC12864922", "about": "“TDP-43 directly inhibits mRNA accumulation in neurites through modulation of mRNA stability”", "binders": {"B1": {"name": "ENSMUSG00000058297.497|Spock2|151:155 (ssRNA)", "RNA": "GGGAGUUCUACAGUCCGACGAUCGCUUCGAUAUCCGCAUGCUAGGUUGGAGAGAGUAAAUGUGCCUUGAGAGACCACUCAGAGGUCCCAGGAGGAACGGGGGCGGGGCUUAGCCUGGGAGUUCUGGCAGGAGGCAAAGUUGGUGAGAGUCCUGGGACAUCUUACCCCCAGUGUUCCACAGGAGUCGUGACCACCACACAUGGGUGGGCACAGGUCUGCCUUGCUCCAGCCCCCUCCCUUGGUUUCUGUUGGUACCCAUUUGGCUUUUAUCUGCUUUCUGCUUCACCACUAAGUGCGUAGGUGGCUCUUGCGGUCGCACUAGUGUGGAAUUCUCGGGUGUCAAGG"}, "B2": {"name": "ENSMUSG00000061578.971|Ksr2 (ssRNA)", "RNA": "GGGAGUUCUACAGUCCGACGAUCGCUUCGAUAUCCGCAUGCUAGGAAGGUAGUUUUCCCCCAGAAAGUCCCUUCUAAUAAACAUUGAUGACUUUAGAAUCCAUGACUCAGAAUUUUCCAGAGACCCAAUCCCUCGGGGUCCACUUAGUGAUGGGACCAUACAAGAGUUUAUUUCCAAUUAGAGAAUUGGGUCAACUGGGAAAGGCUUCUUUCCUGGUAACCCUGCUACUGAUACUAUGUUGAAACAGGAAUCGACUCUAACUGCUUUUUGGCCUCUUCCCUGCACGGGAGUCUCAAAAUCAAGCUCUUGCGGUCGCACUAGUGUGGAAUUCUCGGGUGUCAAGG"}, "B3": {"name": "ENSMUSG00000058297.456|Spock2 (ssRNA)", "RNA": "GGGAGUUCUACAGUCCGACGAUCGCUUCGAUAUCCGCAUGCUAUCACACAGGUCAGAUUAUUGUCGGUCCUGCGGGCCUCAUCCUUGAAUAAGCUGCCUGCCCAGUUCCUCCAUCCGUGUUCCUGCCUGCUCCCGUUCCCUUGUUGCGGGCAGGAGAGGUAGGGCUGUGUUGGAAAGAGUUCAACCAAAUUACGGCAGCACCACAUCUUGCCGAGCCCUGGAGCUGCCCUACUAAGAGCCUCCUUAGCCCUGGGUGCUGGGAAGGAUGGUGUACGUUGGGGAAGUUUGAGGUUGGAGAGAGUACUCUUGCGGUCGCACUAGUGUGGAAUUCUCGGGUGUCAAGG"}, "B4": {"name": "ENSMUSG00000029028.209|Lrrc47 (ssRNA)", "RNA": "GGGAGUUCUACAGUCCGACGAUCGCUUCGAUAUCCGCAUGCUACAGCAGCUGCACAGAGGACUUGGUGGCCCCGUGCCUUGCCAUCUGGCUGAGAAGAGAACCAGACCCUCAGCCUUCCCCCUCGACACCUUCUCGUUGGUGACCUCUGACCUUAAAGGACCAUUUCUACCUUCUGUAAAAGAACACCUGUUUGGGGUUGCGUGCGGCUUUCAUCCUAAGGCCGUGCGAGAGCCGUUAGCUGUCAGAACUAGUGAAGCUCCAGGCUCCUCGUGGCAGACCCUGGACAACGCUGGUAGCUGUUCCUCUUGCGGUCGCACUAGUGUGGAAUUCUCGGGUGUCAAGG"}, "B5": {"name": "ENSMUSG00000029636.505|Wasf3|28:32 (ssRNA)", "RNA": "GGGAGUUCUACAGUCCGACGAUCGCUUCGAUAUCCGCAUGCUAAUCAUUUAUGAGCAUAGGAUGAUGAGGCACACAAAGCUUUGUAAUAUUUUCAGCAGAAAUGCGUGAUACAUUUGAAUCCAUUGAGGUCUGGAGGGAGGGUAUCAGCCAGAGUAGCAAGGCGGUUUUGUUUAUUUGUUUGUUUUUUUGUUUGUUUGUUUUAUGAAGGAGAGUAUCUGUUAUCUUGCAGUAUUAUCAAUGCAGUUGUAAAUUGAAUCUAAAGUGGUAUUUAAAACUGUCAAACAAUUUUUAAUCUGUUUGUACUCUUGCGGUCGCACUAGUGUGGAAUUCUCGGGUGUCAAGG"}, "B6": {"name": "ENSMUSG00000031028.267|Tub (ssRNA)", "RNA": "GGGAGUUCUACAGUCCGACGAUCGCUUCGAUAUCCGCAUGCUAUGCUUUGAAAUAGAUAUGUUUGGAAACGCUAAGUAGAAGUUUAAAAAGUAGAGUCAUGUAGAGUCAUGCUUUGAAUAUGUGGGUCAUGCUUUAGAUAUGAAGAGGCUAUGCAGGUAAGGAGGCUGGAUUGAUGUAAAUGGAAGUAGUACUUUAAGAAAGCUCUAGAUUUCCCAGGUUGGACACUCGACGAAAGGCACACCUGCUGCAGCAGGUUCUGACACACCUGAGCCAUACAUUGCCAUCAGAGAACCCUCAGCGAGCUCUUGCGGUCGCACUAGUGUGGAAUUCUCGGGUGUCAAGG"}, "B7": {"name": "ENSMUSG00000043670.108|Diras1 (ssRNA)", "RNA": "GGGAGUUCUACAGUCCGACGAUCGCUUCGAUAUCCGCAUGCUACUUUCACCUGAUCCUGUCCUUUCCCCGUGACCUCUGACCUGUGGCCUUCCCUGGGUCCAGAACACCCCUGUCCUCUCCUGUCUGCACACCAGGGUGGAUGGGCCCGAGGGCUGGGCCUCAGGCACCAGGCAAUAAACACAGGGCCUGCAGCAAUGCCCUGGCCACCCCGAGUACCACCUCUGGAAUAGCAGACGCCCACAGCACAAGCCCAGGACUGUCCCUUCAGGGGAGGCACACUGGAACCCUGAACUUGGAGUGUGCUCUUGCGGUCGCACUAGUGUGGAAUUCUCGGGUGUCAAGG"}, "B8": {"name": "ENSMUSG00000061578.1206|Ksr2 (ssRNA)", "RNA": "GGGAGUUCUACAGUCCGACGAUCGCUUCGAUAUCCGCAUGCUAUAUGGACACACUAGAAAGCCCAUCCUAGGUCUUUCCAUGGUCUCUCACACCCCUGUCCCCGUCCCCUCCACCCCCCGGCAGCAUGCUUCACUCUAUGAAUGAGCCGCUGGGAUAUUGACAUGGAGAUGUGUUGAUGGAAAAAGCCUCCACACCCAACAUAACUCUCCAGAGAGAUAUUGAAAGUGAUGGGCAGAGAGUCUGACAAUGACCCAGGGGUCAUUGUGAGUCCUAGGCUGAAUCUGUAAUGGGGUCCAAAGUGCCUCUUGCGGUCGCACUAGUGUGGAAUUCUCGGGUGUCAAGG"}, "B9": {"name": "ENSMUSG00000022095.190|Fam160b2 (ssRNA)", "RNA": "GGGAGUUCUACAGUCCGACGAUCGCUUCGAUAUCCGCAUGCUAUUCCCUCCUGGGCAAGGAGGAGCAGGCCAGAGCCCCUUUUGCUUCCUUUUCCUGCCCAUGCCACCUCUCGAAGCCGGGCACAGGUUGCCAGGAGGUGACAUGAAAGAGGAGGAAACUCCAUGACCUCUACAUCCCCCGCAGUCCUCCCAGCGGGGGAGGACUUCUCUGCUGCUCCGAAGAACAUCAUGCACUCCUGUGUGUGUGUGUGAGUGUGUGUGUGUGUGUGUGUGUGUGUGUGUGUGUAUGUGUGUGUAUAUGUGCUCUUGCGGUCGCACUAGUGUGGAAUUCUCGGGUGUCAAGG"}}, "note": "Over roughly 9,900 sequences, “r (bound/input frequency ratio)” has its median near 0.7; the highest 2% begin near 6.5. Many of the other results were omitted from the sample, so the highest values are more common in it than they were."}
{"target": "TDP-43 (Homo sapiens, UniProt Q13148 1-414)", "sequence (Q13148 whole entry)": "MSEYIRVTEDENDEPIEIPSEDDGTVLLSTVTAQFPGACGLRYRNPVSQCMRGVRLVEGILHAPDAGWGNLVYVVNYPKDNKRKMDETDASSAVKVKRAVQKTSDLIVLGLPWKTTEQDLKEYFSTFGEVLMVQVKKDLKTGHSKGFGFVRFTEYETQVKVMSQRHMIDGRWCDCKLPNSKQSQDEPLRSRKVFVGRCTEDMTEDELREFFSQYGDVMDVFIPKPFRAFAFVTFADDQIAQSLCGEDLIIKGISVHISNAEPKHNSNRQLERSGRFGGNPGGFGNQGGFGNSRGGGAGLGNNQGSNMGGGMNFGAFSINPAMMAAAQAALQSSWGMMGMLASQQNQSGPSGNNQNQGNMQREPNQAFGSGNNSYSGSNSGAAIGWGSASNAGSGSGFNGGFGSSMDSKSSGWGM", "assay": "RNA Bind-n-Seq with designed 260-mer pool; 25 mM Tris-HCl, 150 mM KCl, 3 mM MgCl2, BSA (printed 500 mg/mL), 20 units/mL SUPERase IN; pH not stated; 500 nM RNA pool, 1 h, 4 C; TDP-43 5, 50, 500 nM; high values mean tight binding", "settings": "protein: recombinant; tags: SBP (GST cleaved off with PreScission; pGEX-GST-SBP)", "in_short": "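Duplicate measurements used two independent batches of recombinant SBP-tagged TDP-43, which was captured on streptavidin beads at 5, 50 or 500 nM. The beads were incubated with 500 nM of an in vitro-transcribed 260-nt 3′ UTR oligo pool for 1 h at 4 °C in 25 mM Tris-HCl, 150 mM KCl, 3 mM MgCl2, BSA and SUPERase IN. After washing, biotin elution, reverse transcription, PCR amplification and sequencing, binding was expressed as R: each oligo's normalized read abundance in the bound sample over its abundance in input.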"}
{"binder": "B1", "binding signal": "2.24 R (bound/input frequency ratio)"}
{"binder": "B2", "binding signal": "0.299 R (bound/input frequency ratio)"}
{"binder": "B3", "binding signal": "0.782 R (bound/input frequency ratio)"}
{"binder": "B4", "binding signal": "0.424 R (bound/input frequency ratio)"}
{"binder": "B5", "binding signal": "0.502 R (bound/input frequency ratio)"}
{"binder": "B6", "binding signal": "2.93 R (bound/input frequency ratio)"}
{"binder": "B7", "binding signal": "1.22 R (bound/input frequency ratio)"}
{"binder": "B8", "binding signal": "0.481 R (bound/input frequency ratio)"}
{"binder": "B9", "binding signal": "7.2 R (bound/input frequency ratio)"}
